This is one part of a sample in which hits are shown more often than they occur.
C diff growth: C. difficile growth inhibitors, primary screen, HTS; Clostridium difficile clinical isolate growth, OD600, 24 h; stronger effect = lower value; growth activity, negative = inhibition, % at 16 µg/mL (by protocol); 86,000 compounds, 0.25% hits;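 active = mean growth activity at or below -80% and every replicate also at or below -80%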;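 also: 0% = DMSO wells and -100% = levofloxacin 16 µg/mL wells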
Numbers without * were called inactive; ! = not confirmed by another sample.

SMILES	C diff growth
CCCNC(=O)[C@@H]1[C@@H](CO)[C@@H]2Cn3c(ccc(C4=CCCC4)c3=O)[C@H]1N2S(C)(=O)=O	-7
C[C@@H]1CCCCO[C@H](CN(C)C(=O)NC2CCCCC2)[C@@H](C)CN([C@H](C)CO)C(=O)c2cc(NC(=O)Nc3ccc4c(c3)OCO4)ccc2O1	3
O=C(Nc1ccc(F)cc1)N1C[C@@H]2N[C@H](C1)C2c1ccc(-c2cccnc2)cc1 (some centres not stated)	-5
O=S(=O)(NC[C@@H]1CC[C@@H]2[C@@H](CN2Cc2ccccc2C(F)(F)F)O1)c1ccccc1	-5
CCCNC(=O)[C@@H]1[C@@H](CO)[C@@H]2Cn3c(ccc(C4=CCCC4)c3=O)[C@H]1N2C(=O)CC1CC1	3
COc1cccc(-c2ccc3c(c2)[C@@H]2[C@@H](CCN2C(=O)Nc2ccccc2OC)[C@@H](CO)N3C)c1	-97*
O=C(Nc1ccc2c(c1)OCO2)N1C[C@@H]2N[C@H](C1)C2c1ccc(C=Cc2ccccc2)cc1 (some centres not stated)	-99*!
O=C(Nc1ccc(F)cc1)N1[C@@H]2CNC[C@H]1C2c1ccc(/C=C/c2ccccc2)cc1 (some centres not stated)	-101*!
C[C@@H]1CCCCO[C@H](CN(C)Cc2ccc3c(c2)OCO3)[C@@H](C)CN([C@H](C)CO)C(=O)c2cc(NC(=O)Nc3ccc(C(F)(F)F)cc3)ccc2O1	-53
O=C(N[C@@H]1C=C[C@H](CC(=O)N2CCc3ccccc3C2)O[C@@H]1CO)C1CCOCC1	-3
CNC(=O)C[C@@H]1CC[C@@H]2[C@H](COC[C@@H](O)CN2C(=O)Nc2ccc(Cl)c(Cl)c2)O1	-16
COc1cccc(S(=O)(=O)N2CCC3(CC2)CN[C@@H](CO)c2c3c3ccc(OC)cc3n2C)c1	-2
O=C(C[C@H]1CC[C@@H]2[C@H](COC[C@H](O)CN2C(=O)Nc2ccc(Cl)c(Cl)c2)O1)NCc1ccc(Cl)cc1	-52
CO[C@H]1CN(C)C(=O)c2ccc(NC(=O)Nc3ccccc3)cc2OC[C@@H](C)NC[C@@H]1C	-2
COc1ccc(NC(=O)Nc2cccc3c2O[C@H](CN(C)Cc2ccc(C(F)(F)F)cc2)[C@H](C)CN([C@@H](C)CO)C3=O)cc1	-101*
CCC(=O)N1CC2(CCN(C(=O)c3cccnc3)CC2)c2c([nH]c3cc(OC)ccc23)[C@@H]1CO	0
C[C@@H]1CN([C@@H](C)CO)C(=O)CCCn2cc(nn2)CO[C@@H]1CN(C)Cc1ccc(C(=O)O)cc1	-2
CC(C)NC(=O)N1CC2(C1)[C@H](c1ccccc1)[C@@H](CO)N2C(=O)C1CC1	-2
COc1ccc(C#Cc2ccc([C@H]3[C@@H](CO)N4CCCCN(Cc5ccccc5F)C[C@H]34)cc2)cc1	-100*
C[C@@H]1CCCCO[C@@H](CN(C)Cc2ccc3c(c2)OCO3)[C@H](C)CN([C@H](C)CO)C(=O)c2cc(NC(=O)Nc3ccc(C(F)(F)F)cc3)ccc2O1	-95*
COCC(=O)N(C)C[C@H]1Oc2ncc(C#Cc3ccc(F)cc3)cc2C(=O)N([C@H](C)CO)C[C@@H]1C	-9
O=C(Nc1ccc(F)cc1)N1[C@@H]2CNC[C@H]1C2c1ccc(-c2ccc(F)cc2)cc1 (some centres not stated)	40
Cc1ccccc1-c1ccc([C@@H]2[C@H](CO)N3CCCCN(C(=O)Nc4ccc(F)cc4)C[C@@H]23)cc1	-99*
O=C(c1ccc2c(c1)OCO2)N1CC2(C1)[C@@H](c1ccccc1)[C@@H](CO)N2C(=O)C1CC1	-1
CNC[C@H]1Oc2ccc(NC(=O)NC3CCCCC3)cc2C(=O)N([C@H](C)CO)C[C@H]1C	0
SMILES	C diff growth
CO[C@H]1CN(C)C(=O)c2ccc(NC(=O)Nc3ccccc3)cc2OC[C@H](C)NC[C@@H]1C	6
C[C@@H]1CN([C@H](C)CO)C(=O)c2cc(NC(=O)Nc3ccc(C(F)(F)F)cc3)ccc2O[C@@H](C)CCCCO[C@@H]1CN(C)Cc1ccc2c(c1)OCO2	-42
CCC(=O)N1CC2(C1)[C@H](c1ccc(-c3ccccc3)cc1)[C@@H](CO)N2C(C)=O	-7
O=C(C[C@H]1CC[C@@H]2[C@H](COC[C@H](O)CN2C(=O)Nc2ccc(Cl)c(Cl)c2)O1)NCc1ccc(F)cc1	-91*
C/C=C/c1ccc(C2[C@H]3CNC[C@@H]2N3C(=O)Nc2ccccc2Cl)cc1 (some centres not stated)	8
COc1ccc2c3c([nH]c2c1)[C@@H](CO)N(C(=O)Cc1ccccc1)CC31CN(C(=O)Cc2ccccc2)C1	7
CCCNC(=O)C[C@H]1CC[C@@H]2[C@H](COC[C@H](O)CN2C(=O)Nc2ccc(Cl)c(Cl)c2)O1	-101*!
COc1ccc2c3c([nH]c2c1)[C@H](CO)N(S(C)(=O)=O)CC31CCN(Cc2cccc(F)c2)CC1	-3
C[C@H](CO)N1C[C@H](C)[C@H](CN(C)Cc2ccc(C(=O)Nc3ccccc3N)cc2)Oc2ccc(NC(=O)Cc3ccccc3)cc2CC1=O	15
COc1cccc(S(=O)(=O)N2[C@@H]3CNC[C@H]2C3c2ccc(/C=C/c3ccccc3)cc2)c1 (some centres not stated)	-47
O=C(Nc1cc(F)ccc1F)N1CCCCN2[C@H](CO)[C@H](c3ccc(C4=CCCCC4)cc3)[C@@H]2C1	-9
Cc1ccccc1-c1ccc(C2[C@@H]3CN(S(=O)(=O)c4ccccc4C)C[C@H]2N3)cc1 (some centres not stated)	-98*!
COc1ccc(CN(C)C[C@H]2Oc3c(NC(=O)Nc4ccc(C(F)(F)F)cc4)cccc3C(=O)N([C@@H](C)CO)C[C@H]2C)cc1	-101*
CCNC(=O)C[C@@H]1CC[C@@H]2[C@@H](COc3ccc(NC(=O)NC(C)C)cc3C(=O)N2C)O1	7
CC(C)C(=O)Nc1ccc2c(c1)C(=O)N(C)[C@@H]1CC[C@H](CC(=O)N[C@H](C)c3ccccc3)O[C@@H]1CO2	-1
CCCC(=O)Nc1ccc2c(c1)C(=O)N(C)[C@H]1CC[C@H](CC(=O)Nc3cccc(F)c3)O[C@@H]1CO2	10
O=C(Nc1cc(F)ccc1F)N1[C@@H]2CNC[C@H]1C2c1ccc(/C=C/c2ccccc2)cc1 (some centres not stated)	29
O=C(Nc1cccc(F)c1)N1C[C@@H]2N[C@H](C1)C2c1ccc(-c2cccnc2)cc1 (some centres not stated)	11
CNC(=O)C[C@H]1CC[C@H]2[C@@H](COC[C@@H](O)CN2C(=O)Nc2ccc(Cl)c(Cl)c2)O1	-12
O=C(Nc1ccc(Cl)cc1)N1[C@@H]2CNC[C@H]1C2c1ccc(/C=C/c2ccccc2)cc1 (some centres not stated)	-98*
Cc1noc(C)c1S(=O)(=O)N(C)C[C@H]1OCCCC[C@@H](C)Oc2ccc(NS(=O)(=O)c3ccc(F)cc3)cc2C(=O)N([C@@H](C)CO)C[C@@H]1C	-7
COc1ccc(CN(C)C[C@@H]2Oc3c(NC(=O)Nc4ccc(C(F)(F)F)cc4)cccc3C(=O)N([C@H](C)CO)C[C@H]2C)cc1	2
Cc1ccccc1-c1ccc(C2[C@H]3CNC[C@@H]2N3C(=O)Nc2ccc(F)cc2)cc1 (some centres not stated)	59
CCCNC(=O)N1CC2(CCN(Cc3ccccn3)CC2)c2c(n(C)c3cc(OC)ccc23)[C@@H]1CO	-3
O=C(C[C@H]1C=C[C@@H](NC(=O)CC2CC2)[C@@H](CO)O1)NCc1ccc(-c2ccccc2)cc1	-9
COc1ccc(-c2ccc(C3[C@@H]4CN(C(=O)Nc5ccccc5F)C[C@H]3N4)cc2)cc1 (some centres not stated)	44
O=C(O)C[C@@H]1C[C@H]2c3cc(NC(=O)C4CCC4)ccc3O[C@H]2[C@@H](CO)O1	-8
CCCNC(=O)N1CC2(CN(C)C2)c2c(n(C)c3cc(OC)ccc23)[C@H]1CO	-8
COc1ccc(NC(=O)Nc2ccc3c(c2)C(=O)N([C@H](C)CO)C[C@H](C)[C@H](CN(C)Cc2ccc(C(F)(F)F)cc2)OCCCC[C@@H](C)O3)cc1	12
